Experimental data reported in PubChem BioAssay AID689 (Sanford-Burnham Center for Chemical Genomics, 2007).
Screen size: about 62,000 compounds; about 80 (0.1%) were called active. No rule for the calls is given here. Only a sample is shown. Measured potencies and affinities stand elsewhere.

biological target: Ephrin type-A receptor 4 (Mus musculus) (UniProt Q03137); experiment: EphA4 ligand-binding antagonists – biochemical, colorimetric, mouse EphA4, primary screen (AID 689); conditions: EphA4-AP binding to KYL peptide, pNPP A405, at 10 µM, hits give high values
Sequence (Q03137 whole entry, looked up): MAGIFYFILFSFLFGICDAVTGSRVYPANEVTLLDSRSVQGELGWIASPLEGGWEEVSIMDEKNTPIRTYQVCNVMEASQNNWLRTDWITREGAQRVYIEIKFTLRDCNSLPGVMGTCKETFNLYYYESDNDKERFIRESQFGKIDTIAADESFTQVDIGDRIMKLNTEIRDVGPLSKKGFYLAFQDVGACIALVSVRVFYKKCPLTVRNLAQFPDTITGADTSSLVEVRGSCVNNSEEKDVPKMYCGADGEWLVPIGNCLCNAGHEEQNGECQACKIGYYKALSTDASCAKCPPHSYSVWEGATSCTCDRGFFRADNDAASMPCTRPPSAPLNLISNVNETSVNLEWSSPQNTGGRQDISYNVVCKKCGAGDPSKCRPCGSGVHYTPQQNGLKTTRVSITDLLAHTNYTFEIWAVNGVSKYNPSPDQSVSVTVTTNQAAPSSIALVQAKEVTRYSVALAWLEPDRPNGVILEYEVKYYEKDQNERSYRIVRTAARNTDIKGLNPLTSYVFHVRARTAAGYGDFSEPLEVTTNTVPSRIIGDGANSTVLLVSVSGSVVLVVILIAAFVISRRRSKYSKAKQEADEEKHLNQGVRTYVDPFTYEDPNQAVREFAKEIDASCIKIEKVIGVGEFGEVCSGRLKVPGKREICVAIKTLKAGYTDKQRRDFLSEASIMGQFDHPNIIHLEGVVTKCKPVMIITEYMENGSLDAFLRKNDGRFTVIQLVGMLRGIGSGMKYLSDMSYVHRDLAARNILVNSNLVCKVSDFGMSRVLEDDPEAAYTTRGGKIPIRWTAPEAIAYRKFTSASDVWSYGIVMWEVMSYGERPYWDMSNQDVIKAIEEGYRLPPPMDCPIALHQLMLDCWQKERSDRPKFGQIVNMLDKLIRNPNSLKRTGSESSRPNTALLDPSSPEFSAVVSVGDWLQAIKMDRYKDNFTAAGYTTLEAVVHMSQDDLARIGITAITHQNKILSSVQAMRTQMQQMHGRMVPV

inhibition, inactive:
Cc1cc2c(ccc3[nH]onc32)n1 16.7%
CN(C)/C(CN1CCOCC1)=C1\N=C(c2ccccc2)OC1=O -14%
CC1=NN(c2ccccc2)C(=O)/C1=C/c1cc2cc(C)ccc2nc1N1CCCCC1 5.3%
O=C1OC(c2ccccc2)=N/C1=C\N1CCCCC1 -17.4%
Cc1ccc(C2=N/C(=C\N3CCCCC3)C(=O)O2)cc1 -3.3%
CCn1c(SCC(=O)OC(C)C)nnc1-c1cccc(Cl)c1 -13.7%
C=CCNC(=O)c1ccc(N2C(=O)c3ccccc3C2=O)cc1 -9.3% [this sample at 5 µg/mL]
CCOC(=O)N1CCN(C(=O)CSCc2nc(-c3ccccc3C)oc2C)CC1 7.2%
CCOc1ccc(N(CC(=O)Nc2ccc3c(c2)OCCO3)S(=O)(=O)c2c(C)noc2C)cc1 -0.5%
O=C(C/C=N\OCc1c(Cl)cccc1Cl)Oc1ccc(Cl)cc1Cl -11.4%
Nc1ccc2c(c1)C(=O)C(=O)c1ccccc1-2 -16.9%
Nc1ccc(NC(=O)c2ccccc2)c2c1C(=O)c1ccccc1C2=O -5.6%
CC1CN(CC(=O)N2CCc3[nH]c4ccccc4c3C2)CC(C)O1 (stereo not given) -14.2%
CC(N=c1ccccn1C(=O)Nc1ccc(Cl)cc1)c1ccco1 (stereo not given) 6.6%
CN(C)c1ccc(N=Cc2nc(-c3ccccc3)oc2O)cc1 -7.6%
Oc1oc(-c2ccccc2)nc1C=Nc1ccccc1 1%
COc1ccc(C2C(C(=O)OCC(=O)N3CCCCC3)CCC(=O)N2c2ccc(OC)cc2)cc1 (stereo not given) -9.6%
COc1cc(NC(=O)c2ccc(NS(=O)(=O)c3c(C)noc3C)cc2)cc(OC)c1 -7.5%
O=C(CSc1nnc(-c2ccco2)c(-c2ccco2)n1)Nc1ccccc1 41.7%
Cc1ccccc1NC(=O)CSc1nnc(-c2ccco2)c(-c2ccco2)n1 32.3%
CS(=O)(=O)N1CCN(Cc2ccc(Cl)cc2)CC1 -10.7% [this sample at 5 µg/mL]
CC(C)C(C(=O)O)N1C(=O)/C(=C/c2ccc3c(c2)OCO3)SC1=S (stereo not given) -2% [this sample at 5 µg/mL]
CC(C(=O)O)N1C(=O)/C(=C/c2ccc([N+](=O)[O-])cc2)SC1=S (stereo not given) 3.4% [this sample at 5 µg/mL]
CC(C(=O)O)N1C(=O)/C(=C/c2ccc3c(c2)OCO3)SC1=S (stereo not given) 0.6% [this sample at 5 µg/mL]
CC(C)CN1C(=O)/C(=C/c2ccco2)SC1=S 30.2% [this sample at 5 µg/mL]
CCOC(=O)C1CCN(CCC(=O)Nc2cccc(Cl)c2)CC1 -3.9%
O=C(Cc1cccs1)Nc1nnc(Cc2ccc(F)cc2)s1 -11.3%
COc1ccc(Cc2nnc(NC(=O)c3cccs3)s2)cc1 -1.1%
O=C(NCCCN1CCOCC1)c1cccc(Cl)c1 -2.3% [this sample at 5 µg/mL]
O=C(COc1ccc(Cl)cc1Cl)Nc1ccc(NC(=O)COc2ccc(Cl)cc2Cl)cc1 -4.1% [this sample at 5 µg/mL]
O=C(c1ccccc1[N+](=O)[O-])N1CCN(C/C=C/c2ccccc2)CC1 -10.3% [this sample at 5 µg/mL]
CCOc1cc(/C=C2/SC(=S)N(CC)C2=O)ccc1OCc1ccccc1Cl 5% [this sample at 5 µg/mL]
Cn1c2ccc(Cl)cc2c2nc3ccccc3nc21 -1.5%
CCn1c2ccccc2c2nc3ccccc3nc21 40.1%
Cc1cc(NC(=O)CSc2nnc(C3COc4ccccc4O3)o2)no1 (stereo not given) -5.5%
N#CC1=C(N)C(C#N)(C#N)C(c2cccnc2)C2CCCC=C12 (stereo not given) -10%
O=C1/C(=C/C=C/c2ccccc2)SC(=S)N1c1cccc(C(F)(F)F)c1 3.3% [this sample at 5 µg/mL]
COC(=O)CN1C(=O)/C(=C\C=C\c2ccccc2)SC1=S 7.7% [this sample at 5 µg/mL]
CCOCCCNc1nc2c(C)cccn2c(=O)c1/C=C1\SC(=S)N(CC(C)C)C1=O -4.7%
CCCN1C(=O)/C(=C/c2c(NCCCOC(C)C)nc3c(C)cccn3c2=O)SC1=S 38.4%
COc1ccc(/C=C/C(=O)CC(=O)C(Cl)(Cl)Cl)cc1 5.9% [this sample at 5 µg/mL]
Cc1nnc(NC(=O)c2sc3nc(-c4cccs4)cc(C(F)(F)F)c3c2N)s1 3.5%
Cc1c(C(=O)Nc2nccs2)sc2nc(-c3cccs3)cc(C(F)(F)F)c12 33%
CC(=O)c1cccc(NS(=O)(=O)c2cc(OCC(N)=O)c(C)cc2Cl)c1 -4%
CCOC(=O)C1=C(C)N(CCOC)C(=O)/C1=C\c1sccc1C -1.6% [this sample at 5 µg/mL]
Cc1cc(OCC(=O)O/N=C(\N)Cc2cccs2)ccc1Br -4.6%
CCSc1nnc(NC(=O)C(C)C)s1 -5.3%
CCSc1nnc(NC(=O)C(CC)(C(F)(F)F)C(F)(F)F)s1 -7.4%
Clc1ccc(CN2CCN(/N=C/c3ccc(Cl)c(Cl)c3)CC2)cc1 6% [this sample at 5 µg/mL]
Cn1nnnc1SCC(=O)c1ccco1 23.3%
Cc1ccc2nc(CSc3nc(C)cc(C)c3C#N)[nH]c2c1 5.6%
Cc1ccc(N2C(=O)c3n[nH]c(C)c3C2c2cccnc2)cc1 (stereo not given) -11.4%
Cc1nn(-c2ccccc2)c2c1C(c1ccc(O)c(O)c1)N1C(=N2)C(Nc2ccccc2)=Nc2ccccc21 (stereo not given) 23.4%
Cc1cccc(NC2=Nc3ccccc3N3C2=Nc2c(c(C)nn2-c2ccccc2)C3c2ccc(O)c(O)c2)c1 (stereo not given) 37%
Cc1ccc(NC2=Nc3ccccc3N3C2=Nc2c(c(C)nn2-c2ccccc2)C3c2ccc(O)c(O)c2)cc1 (stereo not given) 27.8%
